Bioassay records from PubChem.
Shown are actives, neighbours in structure and some others; about 14% of the full set was active somewhere.
Cycloheximide cs: counter-screen for Shiga toxin inhibitors: cycloheximide protein synthesis inhibition. AID 2314. 300,000 tested, 12% active. max response, %. cell reporter, cycloheximide protein synthesis inhibition counterscreen; in the data active = max response mostly above about 13%, no sharp cut-off; inactive = mostly below about 14%; note: read at 38.3 µM for the half of the compounds with a filed dose; 0% is about no effect
NS1 function inh: blocks influenza NS1 protein function; Potency, µM (series often up to 46.1 µM), without a hit: top-dose activity, positive = more growth; 270,000 tested, 0.4% active; calls by dose curve; note: potency is the fitted concentration of half-maximal effect; actives are rising curves; nearly all actives have a fitted effect of over 50% in size
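Growth recovery, yeast-based: influenza A NS1 expressed in S. cerevisiae causes slow growth, and suppressors are detected by OD600. The parent strain without NS1 is used as positive control.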
Giardia FBPA inh: Giardia lamblia aldolase inhibition. 290,000 tested, 0.71% active. Potency, µM (top dose mostly 59.6 µM), without a hit: at the top dose activity, negative = inhibition, actives largely listed as inhibitors. purified Giardia FBPA. A8B2U2; note: potency is the fitted concentration of half-maximal effect; % is set by controls: 0 for no effect and ±100 for the full control effect; nearly all actives have a fitted effect of over 55% in size
Target sequence (A8B2U2 whole entry, looked up): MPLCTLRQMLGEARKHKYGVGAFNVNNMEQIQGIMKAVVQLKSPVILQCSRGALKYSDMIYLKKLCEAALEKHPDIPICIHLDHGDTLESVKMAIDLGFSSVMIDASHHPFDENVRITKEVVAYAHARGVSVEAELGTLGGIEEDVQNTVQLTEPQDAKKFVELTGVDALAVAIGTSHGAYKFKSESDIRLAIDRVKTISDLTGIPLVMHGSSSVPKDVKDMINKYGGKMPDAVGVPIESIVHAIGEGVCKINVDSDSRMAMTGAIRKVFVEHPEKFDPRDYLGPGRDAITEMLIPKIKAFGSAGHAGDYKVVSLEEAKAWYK
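Giardia FBPA (40 nM reagent) was preincubated 10 min at RT with compound (up to 57.5 uM final), then substrate plus GAPDH/TPI/NAD/arsenate coupling system with diaphorase/resazurin was added; resorufin fluorescence (525/598 nm) was read after 20 min.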
LmPK inh: blocks Leishmania mexicana pyruvate kinase activity; Potency, µM (series often up to 57.5 µM), inactives show at the highest dose activity change, negative = inhibition, most hits filed as inhibitors; purified LmPK, Kinase-Glo ATP luminescence, 1 h; 290,000 tested, 0.37% active; AID 1721; Q27686; note: potency is the fitted concentration of half-maximal effect; % is set by controls: 0 for no effect and ±100 for the full control effect
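Purified LmPK (0.1 nM) with 0.5 mM PEP and 0.1 mM ADP in imidazole buffer pH 7.2 with MgCl2/KCl, 1 h at room temperature. ATP formed was read by luciferase luminescence and normalized to no-enzyme and uninhibited controls.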
Shiga toxin inh: blocks Shiga toxin action in Vero cells. Vero cells, Shiga toxin protein synthesis inhibition reporter. inhibition, % at 38.7 µM. 290,000 tested, 9.2% active; in the data active = inhibition mostly above about 28%, no sharp cut-off; inactive = mostly below about 43%; note: 0% is about no effect
Flu NS1 inh: validation of influenza NS1 protein function inhibitors; shares compounds with NS1 function inh; influenza NS1 function cell assay, 15-point titration; activity change, negative = inhibition, % at 32.9 µM; 1,400 tested, under 10 active; AID 492980; calls by dose curve; note: 0% is about no effect
Flu PR8 replic: reduces influenza A/PR/8/34 replication in MDCK cells; MDCK infected influenza A/PR/8/34, virus titer TCID50; stronger effect = lower value; 95 tested, 30% active; virus titer (log TCID50), log10 TCID50 at 5 µM; shares compounds with NS1 function inh; AID 504647; call rule not given here
Numbers without * were called inactive; ? = inconclusive; / = no result given; ! = not active in a repeat; [ ] = another dose, or the depositor's remark. Unless noted, calls come from the whole dose curve; as a rule, active = well fitted curve in the direction sought with a large enough effect; inconclusive = small, poorly fitted or top-dose-only effect, or another doubt; inactive = no such curve, though single readings can be large; an effect the other way counts as inactive or inconclusive.

SMILES	Cycloheximide cs	NS1 function inh	Giardia FBPA inh	LmPK inh	Shiga toxin inh	Flu NS1 inh	others
Cc1ccc(-c2c[nH]c(=S)n2-c2ccccc2)cc1	10	/	-1%	?	19	/
CC(C)CC(C(=O)Nc1oc(-c2ccco2)c(-c2ccco2)c1C#N)N1C(=O)c2ccccc2C1=O (centres undefined)	-1	10µM*	-27%	5%	-3	-11	Flu PR8 replic=8
Cc1ccc(NC(=O)CC(=O)c2ccc([N+](=O)[O-])cc2)cc1S(=O)(=O)Nc1cccc(Cl)c1	6	14µM*	-2%	3%	17	7	Flu PR8 replic=7.5*
CCOC(=O)C1=C(C)NC2=C(C(=O)CCC2)C1c1cn(Cc2ccc(Cl)cc2Cl)nc1-c1ccccc1 (centres undefined)	15	?	-6%	3%	-7	2	Flu PR8 replic=8
O=C(c1ccc([N+](=O)[O-])cc1)N1CCN(c2ncc(Br)cn2)CC1	-4	1%	-3%	-4%	-6	/
COc1ccc(-n2c(=S)[nH]c3cc(C(=O)NCc4ccco4)ccc3c2=O)c(OC)c1	-2	13µM*	?	-1%	-22	4
O=C(OC1CCCCC1)c1ccc(NC(=O)C2CCCCC2)cc1	10	-7%	0%	7%	13	/
CCOc1ccccc1N1CCN(C(=O)NCc2ccc(Cl)cc2)CC1	-4	-55%	-3%	6%	-1	/
CN1CCN(C2=Nc3ccccc3Oc3ccc(Cl)cc32)CC1	-4	?	-7%	-1%	-12	-21	Flu PR8 replic=7.3*
Clc1ccc2c(NC3CCC(N4CCCCC4)CC3)ccnc2c1 (centres undefined)	/	0%	/	/	/	/
Cc1nc(-c2ccc(Cl)cc2)sc1C1(C)CC(c2c(Cl)cccc2Cl)=NO1 (centres undefined)	1	10µM*	7%	0%	-2	18
CCCc1nc2ccccc2c(=O)n1-c1c(C)n(C)n(-c2ccccc2)c1=O	1	4.5µM*	1%	2%	10	-2
CCOc1ccc2c(c1)C(c1ccccc1)=NNC(c1ccccc1)=N2	45*	11µM*	-7%	-2%	57*	-13
Cc1nn(-c2cc(N3CCOCC3)ccc2N)c(=O)c2ccccc12	-2	14µM*	-1%	0%	4	13
CC(C)C(=O)Nc1cccc(-c2nc3ncccc3o2)c1	10	-9%	15%	-2%	/	/
CSCC[C@H](NC(=O)[C@H](Cc1ccccc1)n1c(=O)[nH]c2ccccc2c1=O)C(=O)NCC1CCC(C(=O)O)CC1 (some centres undefined)	1	11µM*	7%	-2%	6	13
Cc1ccccc1-c1noc(C(C)NC(=O)c2ccco2)n1 (centres undefined)	-3	-10%	7%	-5%	-13	/
CN(CC(=O)Nc1sccc1C#N)C1CCCCC1	-2	7.9µM*	-10%	1%	-2	-14
O=C(Nc1nc(-c2cccs2)cs1)c1ccc(S(=O)(=O)N2CCCC2)cc1	-6	-2%	-4%	-2%	3	/
COc1ccc2c(c1)c(CC(=O)Nc1cc(C)ccc1C)c(C)n2C(=O)c1ccc(Cl)cc1	6	?	-1%	8%	10	-6
Cc1ccc(CN2CCNC(=O)C2CC(=O)NCC(F)(F)F)o1 (centres undefined)	3	3%	-15%	2%	-5	/
CC(=O)c1ccc(NC(=O)COC(=O)c2c3c(nc4ccccc24)/C(=C\c2cccs2)CCC3)cc1	15*	?	0%	5%	17	-5
Cc1ccccc1-c1nc(CS(=O)CC(=O)N2CCC3(CC2)OCCO3)c(C)o1 (centres undefined)	5	1.1µM*	5%	0%	36	5	Flu PR8 replic=8.3
COc1ccccc1N1CCN(C(=O)C2CCCN(S(=O)(=O)c3ccc4c(c3)CCCN4C(C)=O)C2)CC1 (centres undefined)	2	?	7%	6%	-18	-20
CCOC(=O)N1CCN(S(=O)(=O)N2CCCC(C(=O)NCc3ccc(OC)cc3)C2)CC1 (centres undefined)	-3	?	0%	1%	-5	-20
SMILES	Cycloheximide cs	NS1 function inh	Giardia FBPA inh	LmPK inh	Shiga toxin inh	Flu NS1 inh	others
Cc1cccc(C)c1NC(=O)CCS(=O)(=O)c1cccc2nonc12	-5	?	-10%	14%	7	5
CC1CN(C)C(c2ccccc2)C(C)C12NC(=O)NC2=O (centres undefined)	-4	?	6%	2%	-12	0
COc1cccc(OC)c1C(=O)Nc1nc2ccc([N+](=O)[O-])cc2s1	1	7%	1%	16%	-7	/
O=C(CNC(=O)c1nc[nH]c1C(=O)N1CCN(c2ccccc2)CC1)OCc1ccccc1	-1	-3%	-26%	-1%	-4	/
Nc1c(C(=O)Nc2nccs2)sc2nc(-c3cccs3)cc(C(F)(F)F)c12	3	-5%	3%	-2%	-3	/
CC(=O)c1cccc(S(=O)(=O)N2CCN(c3nc4cc(C)cc(C)c4cc3C#N)CC2)c1	-7	10µM*	0%	-1%	-13	0
CCN(CC)S(=O)(=O)c1ccc2[nH]c(=O)c3ccccc3c2c1	-2	14%	0%	3%	-5	/
COc1ccc(-n2cc(C(=O)Nc3cc([N+](=O)[O-])ccc3OC)c3ccccc3c2=O)cc1	-2	22µM*	3%	1%	-6	9
NC(=S)N/N=C1\CC(c2ccc3c(c2)OCCCO3)Oc2ccc(F)cc21 (centres undefined)	15	2µM*	-8%	2%	33	1
COc1ccc(Nc2nc3ccccc3nc2C)cc1	2	-18%	-11%	2%	10	/
CCN(CC)c1ccc(/C=N/NC(=O)c2ccc([N+](=O)[O-])cc2)cc1	12	/	7%	0%	4	/
Cc1ccc(N2CC(C(=O)Nc3ccc(S(=O)(=O)NCC4CCCO4)cc3)CC2=O)cc1C (centres undefined)	-6	-3%	-13%	1%	2	/
CCn1c2ccccc2c2cc(NC(=O)COC(=O)c3cccc(S(=O)(=O)NC)c3)ccc21	5	10µM*	-4%	-2%	-3	2	Flu PR8 replic=7.3*
O=C(O)c1cc(-c2ccco2)nc2ccc(Br)cc12	6	20µM*!	-27%	3%	4	11
CCC(C)NC(=O)COC(=O)Cc1sc(N)nc1-c1ccc(C)cc1 (centres undefined)	-2	1.1µM*	6%	2%	19	8
COc1ccc(-c2cc(C(=O)Nc3nc4ccccc4s3)c3ccccc3n2)cc1OC	16*	22µM*	-3%	1%	43*	-2
COc1ccc(C(=O)N/C(=C\c2ccccc2)C(=O)Nc2cccc(C(=O)O)c2)cc1	1	10µM*	10%	0%	1	4
